Measurements from the supplement of paper PMC12067093, “Discovery and optimisation of a covalent ligand for TRIM25 and its application to targeted protein ubiquitination” (Chemical Science, 2025).
Of roughly 21,000 targets only a part is listed; those with the largest changes were picked by preference.

Compound: CC1Cc2ccccc2N1C(=O)C1CCCN(C1)C(=O)CCl (mixture of isomers) [TRIM25 ligand 11 (diastereomer mixture)]
Experiment: probe-labelled cysteine peptide fold change vs DMSO (competition) (log2 fold change); higher = less target engagement (more negative = stronger competition)
Settings: THP-1, incubation time: 4 h
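Also: competitive chemoproteomic profiling in live THP-1 cells with an iodoacetamide desthiobiotin (IA-DTB) probe, comparing probe-labelled peptide intensities in compound-treated cells against DMSO-treated controls.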

Chain of UniProt Q9UGV2 (Q9UGV2 whole entry, looked up): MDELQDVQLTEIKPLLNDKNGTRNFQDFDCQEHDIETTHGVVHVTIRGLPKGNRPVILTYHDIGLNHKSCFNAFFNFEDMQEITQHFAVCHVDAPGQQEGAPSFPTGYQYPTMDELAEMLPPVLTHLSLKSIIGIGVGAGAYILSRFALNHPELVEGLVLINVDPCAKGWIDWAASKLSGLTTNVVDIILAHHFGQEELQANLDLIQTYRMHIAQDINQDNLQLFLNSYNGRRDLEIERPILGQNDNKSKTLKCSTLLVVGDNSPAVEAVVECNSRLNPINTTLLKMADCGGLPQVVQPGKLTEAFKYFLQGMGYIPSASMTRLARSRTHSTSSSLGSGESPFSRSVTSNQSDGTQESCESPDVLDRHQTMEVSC
Chain of UniProt P07237 (P07237 whole entry, looked up): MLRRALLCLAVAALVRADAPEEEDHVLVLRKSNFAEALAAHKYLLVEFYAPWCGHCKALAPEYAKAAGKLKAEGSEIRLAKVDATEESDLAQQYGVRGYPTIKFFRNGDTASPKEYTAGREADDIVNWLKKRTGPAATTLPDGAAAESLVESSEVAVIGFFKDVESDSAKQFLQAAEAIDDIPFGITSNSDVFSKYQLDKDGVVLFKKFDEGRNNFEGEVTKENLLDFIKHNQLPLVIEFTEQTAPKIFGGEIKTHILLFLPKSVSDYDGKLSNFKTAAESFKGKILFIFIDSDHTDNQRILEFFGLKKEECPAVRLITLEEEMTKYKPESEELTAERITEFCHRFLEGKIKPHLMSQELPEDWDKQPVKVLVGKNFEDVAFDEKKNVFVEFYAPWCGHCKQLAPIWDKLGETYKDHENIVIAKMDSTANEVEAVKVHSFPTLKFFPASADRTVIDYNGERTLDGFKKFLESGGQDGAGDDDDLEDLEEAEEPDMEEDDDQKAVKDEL
Chain of UniProt P04181 (P04181 whole entry, looked up): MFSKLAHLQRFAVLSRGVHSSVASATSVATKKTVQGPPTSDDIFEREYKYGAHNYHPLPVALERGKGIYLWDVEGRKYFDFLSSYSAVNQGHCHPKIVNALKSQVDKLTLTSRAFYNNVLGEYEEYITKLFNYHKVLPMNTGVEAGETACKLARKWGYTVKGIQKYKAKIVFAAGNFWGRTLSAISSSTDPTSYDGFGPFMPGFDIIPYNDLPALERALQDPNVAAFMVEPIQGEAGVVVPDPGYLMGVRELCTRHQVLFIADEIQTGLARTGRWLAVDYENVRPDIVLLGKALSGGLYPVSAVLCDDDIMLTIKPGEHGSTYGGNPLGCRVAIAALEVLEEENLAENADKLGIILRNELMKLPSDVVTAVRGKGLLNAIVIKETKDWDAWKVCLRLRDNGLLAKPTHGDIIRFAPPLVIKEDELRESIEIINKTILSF
Chain of UniProt Q9Y6K5 (Q9Y6K5 whole entry, looked up): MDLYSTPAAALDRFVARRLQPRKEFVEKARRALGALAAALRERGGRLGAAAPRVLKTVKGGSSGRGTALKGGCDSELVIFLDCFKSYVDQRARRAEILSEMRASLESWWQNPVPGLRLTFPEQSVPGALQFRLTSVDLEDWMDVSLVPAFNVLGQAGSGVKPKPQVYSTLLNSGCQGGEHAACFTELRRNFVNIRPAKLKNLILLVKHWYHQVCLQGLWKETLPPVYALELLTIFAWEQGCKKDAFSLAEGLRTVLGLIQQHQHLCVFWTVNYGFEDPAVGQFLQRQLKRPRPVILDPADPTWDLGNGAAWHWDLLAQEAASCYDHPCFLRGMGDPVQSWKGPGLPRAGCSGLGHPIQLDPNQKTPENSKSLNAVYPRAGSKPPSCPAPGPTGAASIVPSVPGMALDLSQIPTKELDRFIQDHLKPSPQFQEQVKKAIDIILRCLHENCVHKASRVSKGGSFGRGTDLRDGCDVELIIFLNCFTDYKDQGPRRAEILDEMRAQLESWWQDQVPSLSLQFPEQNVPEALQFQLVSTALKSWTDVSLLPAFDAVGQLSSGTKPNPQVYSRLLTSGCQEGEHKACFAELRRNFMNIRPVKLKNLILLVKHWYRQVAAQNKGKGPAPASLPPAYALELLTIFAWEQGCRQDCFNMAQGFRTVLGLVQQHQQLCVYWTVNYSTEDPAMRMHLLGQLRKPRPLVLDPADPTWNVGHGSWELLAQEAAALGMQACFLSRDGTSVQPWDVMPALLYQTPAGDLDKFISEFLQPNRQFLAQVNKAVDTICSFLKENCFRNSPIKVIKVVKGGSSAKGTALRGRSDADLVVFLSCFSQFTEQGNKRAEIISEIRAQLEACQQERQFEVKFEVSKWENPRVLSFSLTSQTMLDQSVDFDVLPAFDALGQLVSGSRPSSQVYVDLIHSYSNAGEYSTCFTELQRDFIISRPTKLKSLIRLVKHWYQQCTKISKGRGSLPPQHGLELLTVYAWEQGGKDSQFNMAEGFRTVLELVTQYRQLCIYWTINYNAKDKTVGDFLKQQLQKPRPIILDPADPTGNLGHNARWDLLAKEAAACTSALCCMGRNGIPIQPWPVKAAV
Chain of UniProt O75914 (O75914 whole entry, looked up): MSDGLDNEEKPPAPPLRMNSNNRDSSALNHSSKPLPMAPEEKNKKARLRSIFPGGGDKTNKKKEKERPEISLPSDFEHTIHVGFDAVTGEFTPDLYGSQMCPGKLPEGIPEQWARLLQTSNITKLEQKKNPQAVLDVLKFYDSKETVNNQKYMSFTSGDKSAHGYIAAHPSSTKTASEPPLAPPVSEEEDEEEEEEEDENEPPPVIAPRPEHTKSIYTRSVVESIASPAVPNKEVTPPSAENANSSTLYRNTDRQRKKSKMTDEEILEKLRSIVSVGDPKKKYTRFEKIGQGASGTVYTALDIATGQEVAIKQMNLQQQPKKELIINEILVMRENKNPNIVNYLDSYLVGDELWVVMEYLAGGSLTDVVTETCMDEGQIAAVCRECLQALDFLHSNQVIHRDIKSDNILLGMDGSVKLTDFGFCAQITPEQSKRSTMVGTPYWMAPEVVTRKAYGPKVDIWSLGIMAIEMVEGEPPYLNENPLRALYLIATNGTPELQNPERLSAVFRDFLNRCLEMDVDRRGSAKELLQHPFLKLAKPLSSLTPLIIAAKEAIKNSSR
Chain of UniProt Q9NTI5 (Q9NTI5 whole entry, looked up): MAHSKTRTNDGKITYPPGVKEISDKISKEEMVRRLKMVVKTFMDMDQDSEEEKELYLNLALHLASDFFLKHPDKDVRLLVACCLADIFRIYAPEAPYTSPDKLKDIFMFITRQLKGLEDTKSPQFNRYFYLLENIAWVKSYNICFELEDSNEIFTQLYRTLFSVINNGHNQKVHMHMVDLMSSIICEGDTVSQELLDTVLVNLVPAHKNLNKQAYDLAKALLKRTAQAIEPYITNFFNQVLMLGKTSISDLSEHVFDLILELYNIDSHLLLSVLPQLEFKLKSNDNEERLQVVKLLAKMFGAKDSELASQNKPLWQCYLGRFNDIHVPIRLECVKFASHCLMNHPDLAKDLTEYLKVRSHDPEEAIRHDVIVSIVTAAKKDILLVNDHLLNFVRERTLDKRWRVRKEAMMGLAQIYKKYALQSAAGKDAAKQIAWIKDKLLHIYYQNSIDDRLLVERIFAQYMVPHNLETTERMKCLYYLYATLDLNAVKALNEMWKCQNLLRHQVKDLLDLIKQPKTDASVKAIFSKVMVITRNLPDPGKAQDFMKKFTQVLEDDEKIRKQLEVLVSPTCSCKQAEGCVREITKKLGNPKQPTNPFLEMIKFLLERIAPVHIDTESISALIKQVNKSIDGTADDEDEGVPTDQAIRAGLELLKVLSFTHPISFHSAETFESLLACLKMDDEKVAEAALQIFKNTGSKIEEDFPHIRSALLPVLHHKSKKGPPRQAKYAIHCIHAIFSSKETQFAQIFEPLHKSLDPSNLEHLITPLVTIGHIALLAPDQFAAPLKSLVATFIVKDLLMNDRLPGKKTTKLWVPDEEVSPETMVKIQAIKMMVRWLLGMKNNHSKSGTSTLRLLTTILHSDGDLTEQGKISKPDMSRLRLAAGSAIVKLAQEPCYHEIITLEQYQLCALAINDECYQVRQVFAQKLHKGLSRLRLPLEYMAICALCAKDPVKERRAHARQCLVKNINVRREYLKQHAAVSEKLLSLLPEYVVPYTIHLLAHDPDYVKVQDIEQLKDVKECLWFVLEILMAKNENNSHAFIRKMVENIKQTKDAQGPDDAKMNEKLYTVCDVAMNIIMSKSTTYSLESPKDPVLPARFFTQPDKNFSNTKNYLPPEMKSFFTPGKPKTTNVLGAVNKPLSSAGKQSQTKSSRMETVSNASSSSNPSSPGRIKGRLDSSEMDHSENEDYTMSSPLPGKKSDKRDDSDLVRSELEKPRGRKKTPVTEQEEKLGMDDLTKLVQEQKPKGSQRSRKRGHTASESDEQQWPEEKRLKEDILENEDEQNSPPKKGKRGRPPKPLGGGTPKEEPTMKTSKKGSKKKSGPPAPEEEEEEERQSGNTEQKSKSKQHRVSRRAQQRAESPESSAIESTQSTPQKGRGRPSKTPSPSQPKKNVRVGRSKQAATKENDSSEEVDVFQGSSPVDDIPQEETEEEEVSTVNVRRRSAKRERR
Chain of UniProt Q53EL6 (Q53EL6 whole entry, looked up): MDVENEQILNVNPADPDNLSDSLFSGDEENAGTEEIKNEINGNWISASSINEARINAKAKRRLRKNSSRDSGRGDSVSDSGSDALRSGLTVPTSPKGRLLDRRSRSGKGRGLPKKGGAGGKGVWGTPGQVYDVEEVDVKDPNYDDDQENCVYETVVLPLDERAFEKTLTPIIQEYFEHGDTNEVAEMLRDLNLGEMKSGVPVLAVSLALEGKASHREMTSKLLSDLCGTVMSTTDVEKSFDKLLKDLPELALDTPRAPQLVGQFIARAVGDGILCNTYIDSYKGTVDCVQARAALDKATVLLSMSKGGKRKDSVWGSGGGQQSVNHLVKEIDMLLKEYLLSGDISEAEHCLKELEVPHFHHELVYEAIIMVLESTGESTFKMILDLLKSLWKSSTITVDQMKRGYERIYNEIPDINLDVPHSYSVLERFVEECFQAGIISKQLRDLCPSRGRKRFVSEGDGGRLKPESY
Chain of UniProt P61970 (P61970 whole entry, looked up): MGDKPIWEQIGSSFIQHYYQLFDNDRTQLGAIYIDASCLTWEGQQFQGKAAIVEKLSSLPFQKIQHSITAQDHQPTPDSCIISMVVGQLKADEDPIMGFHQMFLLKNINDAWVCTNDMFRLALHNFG

Target	probe-labelled cysteine peptide fold change (10 µM)	probe-labelled cysteine peptide fold change (50 µM)
NDUFAF4_Q9P032_87_AAETCQEPK (UniProt Q9P032)	-0.0492	-0.243
PAICS_P22234_100_CGETAFIAPQCEMIPIEWVCR (UniProt P22234)	0.00496	0.1
NLN_Q9BYT8_451_YNHAACFGLQPGCLLPDGSR (UniProt Q9BYT8)	0.193	0.181
NSUN5P1_Q3KNT7-3_149_AAAGACTPPCT<|>NSUN5_Q96P11-2_461_AAAGACTPPCT (UniProt Q96P11+Q3KNT7)	0.129	-0.0921
P4HB_P07237_53+56_YLLVEFYAPWCGHCK (UniProt P07237)	-0.316	-0.77
NPTX1_Q15818_89_CESQSTLDPGAGEAR (UniProt Q15818)	-0.269	0.111
NDUFV2_P19404_135+140_YHIQVCTTTPCMLR (UniProt P19404)	0.0444	-0.234
NOL6_Q9H6R4_256_LHPCPPPDFFRPCR (UniProt Q9H6R4)	0.0181	0.0433
NET1_Q7Z628_267_GYCSNQLAAK (UniProt Q7Z628)	0.0505	0.103
OPLAH_O14841_1053_DIPLNQGCLAPVR (UniProt O14841)	-0.146	0.136
NDC1_Q9BTX1_9_ATAVSRPCAGR (UniProt Q9BTX1)	0.00914	-0.136
NUTF2_P61970_80_IQHSITAQDHQPTPDSCIISMVVGQLKADEDPIMGFHQMFLLK (UniProt P61970)	-0.758	-0.409
OS9_Q13438_181_CDLNGRPR (UniProt Q13438)	0.0235	0.139
NUP160_Q12769_1042_QLVVVLCER (UniProt Q12769)	0.25	0.0629
PAK3_O75914_424_LTDFGFCAQITPEQSKR (UniProt O75914)	-0.27	-0.161
NEMF_O60524_575_YLTPGDIYVHADLHGATSCVIK (UniProt O60524)	0.0554	0.13
NUP43_Q8NFH3_222_VPLHCVDRHPNQQHVVATGGQDGMLSIWDVR (UniProt Q8NFH3)	0.271	0.0847
NUDT4B_A0A024RBG1_28_AACLCFR<|>NUDT3_O95989_25_AACLCFR<|>NUDT10_Q8NFP7_24_AACLCFR<|>NUDT11_Q96G61_24_AACLCFR<|>NUDT4_Q9NZJ9_25_AACLCFR (UniProt Q9NZJ9+Q8NFP7+Q96G61+O95989)	0.153	0.0838

Target	probe-labelled cysteine peptide fold change (10 µM)	probe-labelled cysteine peptide fold change (50 µM)
OSBPL9_Q96SU4_577_SILTVPWVELGGECNINCSK (UniProt Q96SU4)	0.311	0.198
OAS3_Q9Y6K5_350_AGCSGLGHPIQLDPNQK (UniProt Q9Y6K5)	-0.0319	-0.0671
PDS5A_Q29RF7_686_VLSFTHPTSFHSAETYESLLQCLR (UniProt Q29RF7)	-0.152	-0.172
OSBPL3_Q9H4L5_114_CIDLDTEEHIYHLK (UniProt Q9H4L5)	-0.0859	0.0383
PCDH17_O14917_335_DLGPNPIPAHCK (UniProt O14917)	0.6	0.546
NUP160_Q12769_529_NLQQEFWCK (UniProt Q12769)	0.248	0.177
PDS5B_Q9NTI5_732_YAIHCIHAIFSSK (UniProt Q9NTI5)	-0.00231	0.0228
NDRG3_Q9UGV2_30_NFQDFDCQEHDIETTHGVVHVTIR (UniProt Q9UGV2)	0.0929	0.0549
PDLIM7_Q9NR12_370_MTWHVHCFTCAACK (UniProt Q9NR12)	-0.0568	0.119
PDCD4_Q53EL6_288_GTVDCVQAR (UniProt Q53EL6)	0.164	0.233
OAT_P04181_150_VLPMNTGVEAGETACK (UniProt P04181)	0.0276	0.0487
NID1_P14543_679_EGSPDALQNPCYIGTHGCDTNAACRPGPR (UniProt P14543)	0.112	-0.182
NSD2_O96028_1102_KGEFVNEYVGELIDEEECMAR (UniProt O96028)	-0.163	-0.0932
NT5DC1_Q5TFE4_139_YYFYDNYFDLPGALLCAR (UniProt Q5TFE4)	0.416	0.718
PACSIN2_Q9UNF0_465_MEDEDEQGWCK (UniProt Q9UNF0)	0.118	0.00577
PDCD2L_Q9BRP1_191_LQDAVLGAAHPVPPGLPLFLPYYICVADEDDYRDFVNLDHAHSLLR (UniProt Q9BRP1)	-0.928	0.29
NKRF_O15226_386_VFLQDHCLAEGYGTKK (UniProt O15226)	-0.274	-0.153
